Results as given in the supplement of paper PMC6555819.

test system: PPARg:RXRa DBDmut IVT, anti-RXR (DBD mutation: RXRa K156A/R161A, NR concentration 270 nM, RXRa partner concentration 90 nM); assay: PBM binding z-score (relative to random genomic background probes); higher = stronger binding; sequences stand for … in GC…GCGATTGACAGCGTAGAATGAAGG
Summary of the method: (§1)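 Random background probes are the reference for binding z-scores. These scores derive from regression-normalized fluorescence on custom Agilent 4×180K protein-binding microarrays incubated 1 h with ligand-free nuclear receptor dimers. Binding was detected with antibodies against each partner (one per run).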

| Sequence | PBM binding z-score |
| --- | --- |
| TAGCCTAGGTCATGGGCTAGTATACCACGCGAAC | 1.15 |
| TCAGACAGGTGATGGTAACTCAGGTACGCAGTCG | 2.18 |
| GTACCAAGGAGAATAGGTCGTTGATGAGTAGGCG | -0.462 |
| TATCCTAGGTCATGGGCCAGTATACCACGCGAAC | 4.23 |
| CGAACTAGGTCATTGAGAGGACAGTGAATAGTAA | 7.95 |
| TTACCAAGGTGAGCTGAGGTCGTTGATCCAACTC | 1.28 |
| TTACCAAGGTTAGCTGAGGTCGTTGATCCAACTC | 0.191 |
| CCTTACGGGTCACAGACAGGTTATAGCATTTGGA | 3.72 |
| TCGAGTAGGTTAGTCGGGGCAATCAGCCAACATA | 2.37 |
| GCTTGTAGAACAAGGTTAAGAAAGACTAAGCTAA | 1.63 |
| TCATAGAGGTAATACAGGTGAAAGTCGGCATCTA | 2.41 |
| GCTGCTAAGTCAGGTTGGTCAGCTAACGGGTACG | -0.0465 |
| CGTCCAAGGTCAGAAGGTCAGTGAAAGCGACGTG | 2.28 |
| TCTATTAGTTGAAGGGCAACCGGCGAGTCCGTTT | 2.36 |
| ATCTCTAGGTTACCAAGTTCAGTGAATGCCGAAC | 4.8 |
| CGTCCAAGGTCAATGCTAGGTCCGTGAAAGCATT | 2.99 |
| CTACCAAGGGGAACAAGGTCGTTGATTACTATTC | 0.796 |
| CCTTACGGGCCACTGACAGGTTATAGCATTTGGA | 0.882 |
| TCAAGTTGGTCAAAGGTCACACACTCGAAATGCG | 3.5 |
| TCTATTAGTTGATTGGGGCAACCGAAACAGCGGA | 2.23 |

| Sequence | PBM binding z-score |
| --- | --- |
| ATATGTAGGTTACATCCGTGTCATTCAGGCTATG | 7.68 |
| GCAGACCGGTGAAACGCAGGTAACTCAGGGTGGC | -0.72 |
| CCAGACAGGTGAAAGGTAACTTAGTCTGGTACGC | 2.21 |
| GCTAGCTGGTCAGTAAAAGGTCACACACCGGTCG | 0.546 |
| ATCTCTAGGTAAGACTCAGTTCAGTTAAGAACGC | 2.13 |
| TCATATAGATAAACAGGTGAAAGTCCGTAAGTTA | 2.87 |
| TCGAGTATGTTAGTCGGGGCATTCAGCCAACATA | 0.962 |
| CGTCCAAGGTCAGCAGGTCAATGAAAGCGACGTG | 3.22 |
| CTCGAAAGGTCGGTTGAGGTGAGTATCCGGATAA | 0.135 |
| CCAAGTAGGTTATGGGGCATTCAGGCAACGGTGA | 5.49 |
| AGAATGAGGATATACGTAGATCAGGGAAGAAAGT | -0.138 |
| CCTTACGGGTCAAGGGTATAGCACGGGTGGTACG | 1.83 |
| CAAACTAGGTCACCGAGGTCAAAGTCCGTGCGTA | 8.69 |
| TGTCAAAGTTCAAAGGTAACCTAAGTATCCACAC | 0.886 |
| ACTATTAGTTGACTTAGGGCGACCGATACGACGC | 0.407 |
| TTACCAAGGTTAAGGTCGTTGATCCCTCTGTAGA | 0.95 |
| GCAGACAGGGGAAACGCAGGTAACTCAGGGTGGC | -0.682 |
| GCTAGCAGGCCATTTGGGTCACTCTATGACGGGC | 2.04 |
| ATCTCTAGCTAAGACTCAGTTCAGTGAAGAACGC | -0.0797 |
| ATCTCTAGGTAACAAGTTCAGTCAAAGAGAGGAC | 3.46 |

test system: PPARg:RXRa IVT, anti-PPARg (NR concentration 270 nM, RXRa partner concentration 90 nM); assay: as above
Summary of the method: as §1

| Sequence | PBM binding z-score |
| --- | --- |
| TAGCCTAGGTCATGGGCTAGTATACCACGCGAAC | 3.37 |
| TCAGACAGGTGATGGTAACTCAGGTACGCAGTCG | 0.496 |
| GTACCAAGGAGAATAGGTCGTTGATGAGTAGGCG | -0.173 |
| TATCCTAGGTCATGGGCCAGTATACCACGCGAAC | 5.29 |
| CGAACTAGGTCATTGAGAGGACAGTGAATAGTAA | 7.8 |
| TTACCAAGGTGAGCTGAGGTCGTTGATCCAACTC | 2.17 |
| TTACCAAGGTTAGCTGAGGTCGTTGATCCAACTC | 0.594 |
| CCTTACGGGTCACAGACAGGTTATAGCATTTGGA | 4.63 |
| TCGAGTAGGTTAGTCGGGGCAATCAGCCAACATA | 2.34 |
| GCTTGTAGAACAAGGTTAAGAAAGACTAAGCTAA | 1.06 |
| TCATAGAGGTAATACAGGTGAAAGTCGGCATCTA | 1.82 |
| GCTGCTAAGTCAGGTTGGTCAGCTAACGGGTACG | -0.681 |
| CGTCCAAGGTCAGAAGGTCAGTGAAAGCGACGTG | 3.06 |
| TCTATTAGTTGAAGGGCAACCGGCGAGTCCGTTT | 0.473 |
| ATCTCTAGGTTACCAAGTTCAGTGAATGCCGAAC | 4.07 |
| CGTCCAAGGTCAATGCTAGGTCCGTGAAAGCATT | 3.02 |
| CTACCAAGGGGAACAAGGTCGTTGATTACTATTC | 0.857 |
| CCTTACGGGCCACTGACAGGTTATAGCATTTGGA | 0.315 |
| TCAAGTTGGTCAAAGGTCACACACTCGAAATGCG | 6.22 |
| TCTATTAGTTGATTGGGGCAACCGAAACAGCGGA | 1.52 |

| Sequence | PBM binding z-score |
| --- | --- |
| ATATGTAGGTTACATCCGTGTCATTCAGGCTATG | 7.5 |
| GCAGACCGGTGAAACGCAGGTAACTCAGGGTGGC | -0.532 |
| CCAGACAGGTGAAAGGTAACTTAGTCTGGTACGC | 2.75 |
| GCTAGCTGGTCAGTAAAAGGTCACACACCGGTCG | 2.35 |
| ATCTCTAGGTAAGACTCAGTTCAGTTAAGAACGC | 1.36 |
| TCATATAGATAAACAGGTGAAAGTCCGTAAGTTA | 1.36 |
| TCGAGTATGTTAGTCGGGGCATTCAGCCAACATA | 0.119 |
| CGTCCAAGGTCAGCAGGTCAATGAAAGCGACGTG | 3.95 |
| CTCGAAAGGTCGGTTGAGGTGAGTATCCGGATAA | 0.893 |
| CCAAGTAGGTTATGGGGCATTCAGGCAACGGTGA | 4.96 |
| AGAATGAGGATATACGTAGATCAGGGAAGAAAGT | -0.218 |
| CCTTACGGGTCAAGGGTATAGCACGGGTGGTACG | 3.8 |
| CAAACTAGGTCACCGAGGTCAAAGTCCGTGCGTA | 9.03 |
| TGTCAAAGTTCAAAGGTAACCTAAGTATCCACAC | 4.82 |
| ACTATTAGTTGACTTAGGGCGACCGATACGACGC | 0.174 |
| TTACCAAGGTTAAGGTCGTTGATCCCTCTGTAGA | 2.15 |
| GCAGACAGGGGAAACGCAGGTAACTCAGGGTGGC | -0.536 |
| GCTAGCAGGCCATTTGGGTCACTCTATGACGGGC | 2.04 |
| ATCTCTAGCTAAGACTCAGTTCAGTGAAGAACGC | 0.0403 |
| ATCTCTAGGTAACAAGTTCAGTCAAAGAGAGGAC | 2.97 |
